This is part of a sample that, as a whole, favours compounds with a hit. Of some 79,000 tested, about 15% had one in any assay. Activity calls are given as the source filed them. Rule as the data show it: active = growth inhibition above about 70%; inactive = the rest.
Legend:
[1] = NCI Yeast Anticancer Drug Screen. Data for the rad52 strain (AID 147);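 also: 0% = growth of vehicle-treated control cultures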; conditions: S. cerevisiae rad52 mutant growth inhibition, stronger effect = higher value
Summary of the method: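 Inhibition of yeast growth, referenced to vehicle controls, was the measured output for a strain with defective DNA damage repair.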

[2] = NCI Yeast Anticancer Drug Screen. Data for the rad50EPP+ strain (AID 151);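 also: 0% = growth of vehicle-treated control cultures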; conditions: S. cerevisiae rad50 mutant strain, stronger effect = higher value
Summary of the method: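 Genetically defined yeast (rad50EPP+, DNA damage repair alteration) is grown with compound, and inhibition of growth is expressed relative to vehicle-treated controls.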

[3] = NCI Yeast Anticancer Drug Screen. Data for the mgt1 strain (AID 153); conditions: S. cerevisiae mgt1 mutant growth inhibition, stronger effect = higher value
Summary of the method: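 In the mgt1 strain, test compounds were added and growth inhibition was determined relative to vehicle-treated controls.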

[4] = NCI Yeast Anticancer Drug Screen. Data for the rad50 strain (AID 155);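 also: 0% = growth of vehicle-only cultures of the same strain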; conditions: S. cerevisiae rad50 strain growth inhibition, stronger effect = higher value
Summary of the method: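 Genetically altered yeast (DNA repair pathway); compound treatment; growth inhibition vs vehicle ctrl.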

[5] = NCI Yeast Anticancer Drug Screen. Data for the mec2-1 strain (AID 157); conditions: S. cerevisiae mec2-1 strain, stronger effect = higher value
Summary of the method: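 Each compound was tested on mec2-1 yeast, a strain altered in DNA damage repair or cell cycle control. Growth inhibition is reported relative to vehicle.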

[6] = NCI Yeast Anticancer Drug Screen. Data for the rad14 strain (AID 159);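 also: 0% = growth of vehicle-treated control cultures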; conditions: S. cerevisiae rad14 strain growth inhibition, stronger effect = higher value
Summary of the method: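 Test compounds were applied to a repair-deficient yeast strain. Its growth was then compared with that of cultures given vehicle alone, and inhibition was expressed relative to those controls.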

[7] = NCI Yeast Anticancer Drug Screen. Data for the sgs1 mgt1 strain (AID 161);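 also: 0% = growth of cultures given vehicle only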; conditions: S. cerevisiae sgs1 mgt1 strain, stronger effect = higher value
Summary of the method: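 Read-out: growth inhibition vs vehicle controls. Cells: mutant yeast strain deficient in DNA damage repair.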

[8] = NCI Yeast Anticancer Drug Screen. Data for the CLN2oe strain (AID 163);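 also: 0% = growth of vehicle-only control cultures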; conditions: S. cerevisiae CLN2oe strain, stronger effect = higher value
Summary of the method: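 First, the altered yeast strain was treated with each compound; second, its growth was measured; finally, inhibition was derived by comparison with vehicle controls.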

[9] = NCI Yeast Anticancer Drug Screen. Data for the cln2 rad14 strain (AID 165);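 also: 0% = growth equal to vehicle treated cultures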; conditions: S. cerevisiae cln2 rad14 strain, stronger effect = higher value
Summary of the method: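 Test compounds were added to cln2 rad14 yeast cultures; inhibition of growth was then determined by comparison with vehicle treatment.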

[10] = NCI Yeast Anticancer Drug Screen. Data for the bub3 strain (AID 167); conditions: S. cerevisiae bub3 mutant strain, stronger effect = higher value
Summary of the method: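 Yeast carrying a defined mutation is treated with each compound, and growth is compared with that of vehicle-exposed cells to give inhibition.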

[11] = NCI Yeast Anticancer Drug Screen. Data for the wt2 strain (AID 169);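 also: 0% = growth of vehicle-treated yeast cultures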; conditions: S. cerevisiae wt2 strain growth inhibition, stronger effect = higher value
Summary of the method: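 The panel's yeast strains carry defined changes in DNA repair or cell cycle genes. Each strain is grown with compound, and growth loss is scored relative to vehicle.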

[12] = NCI Yeast Anticancer Drug Screen. Data for the mlh1 strain (AID 171);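 also: 0% = growth of vehicle-treated control cultures of the same strain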; conditions: S. cerevisiae mlh1 strain growth inhibition, stronger effect = higher value
Summary of the method: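 Inhibition values reflect reduced yeast growth in the presence of compound, referenced to vehicle controls, using a strain chosen for its alteration in DNA repair or cell cycle control.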

[13] = NCI Yeast Anticancer Drug Screen. Data for the sgs1 strain (AID 173);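 also: 0% = growth of vehicle-only control cultures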; conditions: S. cerevisiae sgs1 mutant, stronger effect = higher value
Summary of the method: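 Vehicle-treated cultures served as reference for growth inhibition of a yeast strain altered in DNA damage repair or cell cycle control after compound exposure.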

[14] = NCI Yeast Anticancer Drug Screen. Data for the mlh1 rad18 strain (AID 175); conditions: S. cerevisiae mlh1 rad18 strain growth inhibition, stronger effect = higher value
Summary of the method: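 Inhibition values reflect reduced growth of mutant yeast versus vehicle-treated controls following compound exposure; the mutations affect DNA damage repair.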

[15] = NCI Yeast Anticancer Drug Screen. Data for the rad18 strain (AID 177); conditions: S. cerevisiae rad18 mutant growth inhibition, stronger effect = higher value
Summary of the method: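 Steps: expose repair-mutant yeast to compound; measure growth; express as inhibition relative to vehicle control.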

[16] = NCI Yeast Anticancer Drug Screen. Data for the wt1 strain (AID 149);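 also: 0% = growth of vehicle-treated wt1 cultures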; conditions: S. cerevisiae wt1 strain (SPY 50644) growth inhibition, stronger effect = higher value
Summary of the method: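 wt1 yeast, compound-treated; % growth inhibition vs vehicle control.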

[17] = at 5.0 µM (retest, dose inferred, filed as 0.5)
[18] = at 50.0 µM (retest, dose inferred, filed as 5.0)

Measured: growth inhibition

CCCCCCCCNC(=O)C1=C(C)NC(C)=C(C(=O)NCCCCCCCC)C1
inactive: [1]; at 1.2 µM 0% | [1]; at 3.7 µM 1% | [1]; at 11.0 µM 3% | [1]; at 33.0 µM -4% | [1]; at 100.0 µM 3% | [2]; at 1.2 µM 0% | [2]; at 3.7 µM -1% | [2]; at 11.0 µM 2% | [2]; at 33.0 µM 11% | [2]; at 100.0 µM 25% | [3]; at 1.2 µM 0% | [3]; at 3.7 µM 0% | [3]; at 11.0 µM 1% | [3]; at 33.0 µM -13% | [3]; at 100.0 µM 4% | [4]; at 1.2 µM -4% | [4]; at 3.7 µM -13% | [4]; [17] 8% | [4]; at 11.0 µM -17% | [4]; at 33.0 µM -3% | [4]; [18] 6% | [4]; at 50.0 µM -29.5% | [4]; at 100.0 µM 4% | [5]; at 1.2 µM 0% | [5]; at 3.7 µM 2% | [5]; [17] -7% | [5]; at 11.0 µM 0% | [5]; at 33.0 µM -4% | [5]; [18] 14% | [5]; at 50.0 µM -5.25% | [5]; at 100.0 µM 7% | [6]; at 1.2 µM 1% | [6]; at 3.7 µM 0% | [6]; at 11.0 µM 2% | [6]; at 33.0 µM 4% | [6]; at 100.0 µM 11% | [7]; [17] -7% | [7]; [18] 4% | [7]; at 50.0 µM 0.45% | [8]; at 1.2 µM 4% | [8]; at 3.7 µM 2% | [8]; at 11.0 µM -1% | [8]; at 33.0 µM 0% | [8]; at 100.0 µM 2% | [9]; [17] 42% | [9]; [18] 2% | [9]; at 50.0 µM 35.4% | [10]; at 1.2 µM 0% | [10]; at 3.7 µM 0% | [10]; [17] 35% | [10]; at 11.0 µM 0% | [10]; at 33.0 µM 0% | [10]; [18] -4% | [10]; at 50.0 µM -6.55% | [10]; at 100.0 µM 2% | [11]; at 1.2 µM 1% | [11]; at 3.7 µM 1% | [11]; at 11.0 µM 0% | [11]; at 33.0 µM 1% | [11]; at 100.0 µM 2% | [12]; at 1.2 µM 0% | [12]; at 3.7 µM 2% | [12]; at 11.0 µM 0% | [12]; at 33.0 µM 2% | [12]; at 100.0 µM 8% | [13]; at 1.2 µM 2% | [13]; at 3.7 µM 3% | [13]; at 11.0 µM -3% | [13]; at 33.0 µM 3% | [13]; at 100.0 µM 14% | [14]; [17] 8% | [14]; [18] -5% | [14]; at 50.0 µM -23.8% | [15]; at 1.2 µM -1% | [15]; at 3.7 µM -2% | [15]; at 11.0 µM -4% | [15]; at 33.0 µM -8% | [15]; at 100.0 µM 2%

O=C(CC(=O)n1nc(-c2ccccc2)c(N=Nc2ccccc2C(=O)O)c1-c1ccccc1)Nc1ccc(Cl)cc1
active: [10]; [18] 71% | [10]; at 50.0 µM 88.7% | [10]; at 100.0 µM 72%
inactive: [16]; at 1.2 µM -1% | [16]; at 3.7 µM -4% | [16]; at 11.0 µM -3% | [16]; at 33.0 µM -4% | [16]; at 100.0 µM -4% | [2]; at 1.2 µM 2% | [2]; at 3.7 µM 6% | [2]; at 11.0 µM 15% | [2]; at 33.0 µM 23% | [2]; at 100.0 µM 37% | [3]; at 1.2 µM -2% | [3]; at 3.7 µM -3% | [3]; at 11.0 µM -5% | [3]; at 33.0 µM -6% | [3]; at 100.0 µM 7% | [4]; at 1.2 µM -2% | [4]; at 3.7 µM 1% | [4]; [17] 7% | [4]; at 11.0 µM 1% | [4]; at 33.0 µM 2% | [4]; [18] 16% | [4]; at 50.0 µM 49% | [4]; at 100.0 µM 14% | [5]; at 1.2 µM -2% | [5]; at 3.7 µM -1% | [5]; [17] 3% | [5]; at 11.0 µM -2% | [5]; at 33.0 µM -3% | [5]; [18] 4% | [5]; at 50.0 µM 36.2% | [5]; at 100.0 µM 2% | [6]; at 1.2 µM -1% | [6]; at 3.7 µM 2% | [6]; at 11.0 µM 3% | [6]; at 33.0 µM 3% | [6]; at 100.0 µM 29% | [7]; [17] -5% | [7]; [18] 20% | [7]; at 50.0 µM 41.7% | [8]; at 1.2 µM -4% | [8]; at 3.7 µM -3% | [8]; at 11.0 µM -7% | [8]; at 33.0 µM -10% | [8]; at 100.0 µM -15% | [9]; [17] 2% | [9]; [18] 24% | [9]; at 50.0 µM 9.4% | [10]; at 1.2 µM 8% | [10]; at 3.7 µM 15% | [10]; [17] 6% | [10]; at 11.0 µM 28% | [10]; at 33.0 µM 46% | [11]; at 1.2 µM -3% | [11]; at 3.7 µM -3% | [11]; at 11.0 µM -3% | [11]; at 33.0 µM -6% | [11]; at 100.0 µM 4% | [12]; at 1.2 µM -2% | [12]; at 3.7 µM -3% | [12]; at 11.0 µM -3% | [12]; at 33.0 µM -6% | [12]; at 100.0 µM 6% | [13]; at 1.2 µM -2% | [13]; at 3.7 µM -1% | [13]; at 11.0 µM 1% | [13]; at 33.0 µM 0% | [13]; at 100.0 µM 21% | [14]; [17] -11% | [14]; [18] 43% | [14]; at 50.0 µM 36% | [15]; at 1.2 µM -4% | [15]; at 3.7 µM -1% | [15]; at 11.0 µM 3% | [15]; at 33.0 µM 6% | [15]; at 100.0 µM 43%

Reference: PubChem BioAssay (NCI)
